# Experimental data: PubChem BioAssay
# Records with an inconclusive call do not appear. Calls of active or inactive are those of the source.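 Rule for the calls, unless noted: active = efflux inhibition above 0.42, the validation set average plus 4 SD; inconclusive = no clear call, values can overlap the other calls; inactive = the rest.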
# Key:
# [1] = rapamycin-like changes in RPL19A-GFP expression – cell-based, S. cerevisiae, multiplex flow cytometry, primary screen (AID 1862; in the data active = percent of DMSO control GFP below about 86%;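 note: lower values mimic rapamycin by blocking the RPL19A rise seen in DMSO cells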); conditions: S. cerevisiae RPL19A-GFP strain, flow cytometry fluorescence, 3 h; at 10 µM; stronger effect = lower value
# [2] = TOR pathway GLN3 branch reporter MEP2-GFP changes – S. cerevisiae, multiplex flow cytometry, primary screen (AID 1867;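 active = GFP response, as percent of the DMSO control, above the screen-wide mean plus 3 SD, about 139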;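 note: median GFP channel fluorescence of barcode-gated MEP2-GFP cells measured by flow cytometry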); conditions: S. cerevisiae MEP2-GFP strain, 3 h, at 10 µM, stronger effect = higher value, 100% means same as DMSO wells
# [3] = TOR pathway RTG branch CIT2 reporter changes – S. cerevisiae, GFP fusion, multiplex flow cytometry, primary screen (AID 1870;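 active = percent response above a set limit, the screen-wide mean plus 3 SD, cut at about 130% in these data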;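 note: barcoded CIT2-GFP strain pooled with four other GFP strains with rapamycin as positive control; median GFP fluorescence per well over plate mean of DMSO wells so 100% = DMSO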); conditions: S. cerevisiae CIT2-GFP expression, 3 h, at 10 µM, stronger effect = higher value
# [4] = TOR pathway LAP4-GFP level changes – S. cerevisiae, multiplex flow cytometry, primary screen (AID 1873;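 active = GFP signal, as percent of the solvent control, above the screen mean plus 3 SD, about 149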); conditions: S. cerevisiae LAP4-GFP expression, 3 h, at 10 µM, stronger effect = higher value
# [5] = yeast AGP1-GFP level changes, GLN3 branch – cell-based, multiplex flow cytometry, S. cerevisiae, primary screen (AID 1887;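 active = GFP signal above the screen-wide mean plus 3 SD, that is over about 124.5% of the solvent control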;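 note: AGP1-GFP fusion strain of S. cerevisiae within a five-strain barcoded multiplex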); conditions: 3 h, at 10 µM, stronger effect = higher value
# [6] = reduced mouse 2C T cell binding to pMHC/ICAM-1 vesicles – MLPCN validation set, flow cytometry, LFA-1/ICAM-1 modulator project, pilot screen (AID 2523;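 active = response below a set limit, under 55% cells CD8-positive and vesicle-bound, and CD8 cells' 90th-percentile brightness under 279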;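 for vesicle binding response: mean PE anti-B7-1 fluorescence of CD8+ cells relative to row control; 100% = QL9-loaded vesicles with DMSO vehicle in the same plate row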); conditions: 2C mouse CD8+ T cells, at 7 µM, stronger effect = lower value; double positive events: measured here: CD8+/vesicle+ event percentage
# [7] = molecular target: Integrin beta-1 (Homo sapiens) + Integrin alpha-4 (Homo sapiens) (UniProt P13612+P05556); assay: alpha4beta1 integrin LIBS antibody binding reduction – U937 cells, HUTS-21 mAb, flow cytometry, validation set, VLA-4 allosteric modulator project, pilot screen (AID 2674;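 active = inhibition above 50%, about 3 SD of the validation set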;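 note: antibody binding induced by the VLA-4 ligand LDV present at three times its Kd; 0% = LDV ligand with antibody and no compound and 100% = antibody without LDV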); conditions: HUTS-21 LIBS mAb binding, at 6.7 µM, stronger effect = higher value, binding induced by LDV ligand
# [8] = calorie-restriction mimetic ROS inhibitors, yeast – validation compound set, pilot screen (AID 2706;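 active = superoxide response below 65% of plate, a cut near 3 SD across the whole screen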;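 note: yeast exposed to compound for one week at 30 degrees C before staining; 100% = mean of all compound wells on the same plate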); conditions: S. cerevisiae aging, superoxide DHE fluorescence; at 10 µM; stronger effect = lower value
# [9] = molecular target: Beta-adrenergic receptor kinase 1 (Homo sapiens) (UniProt P25098); assay: GRK2 binders displacing RNA aptamer, biochemical, validation, human GRK2, bead flow cytometry (AID 488806;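 active = aptamer binding inhibition above 30%, about 3 SD of noise from non-fluorescent compounds; inactive = inhibition at or below 30%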); conditions: bead-bound GRK2, FAM-aptamer displacement, at 10 µM, stronger effect = higher value
# [10] = molecular target: Beta-2 adrenergic receptor (Homo sapiens) (UniProt P07550); assay: agonist-induced loss of surface beta2AR – cell-based, FAP fluorogen, flow cytometry, validation set, pilot screen (AID 504459;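 active = percent response above 42, roughly 3 SD of non-fluorescent test compounds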;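 note: agonist-driven loss of surface beta2AR via internalization measured by FAP dye flow cytometry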); conditions: Am2.2-beta2AR cells, at 10 µM, stronger effect = higher value
# [11] = molecular target: AP-2 complex subunit beta (Homo sapiens) (UniProt P63010); assay: beta-arrestin/AP2 interaction blockers – biochemical, validation set, GST-AP2 beads, flow cytometry, pilot screen (AID 504541;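 active = inhibition above 54%, about 3 SD of non-fluorescent compounds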;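 note: AP2 carries R879A mutation and is captured from E. coli lysate; bead-bound FITC arrestin peptide fluorescence measuring arrestin peptide binding to AP2; 0% = DMSO wells and 100% = excess unlabeled arrestin peptide control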); conditions: FITC arrestin peptide, at 10 µM, stronger effect = higher value, AP2 beta2 appendage fragment, R879A mutant
# [12] = cytosolic pH regulators acting via V-ATPase – S. cerevisiae, pHLuorin, HTS validation (AID 504600; in the data active = response above about 15%;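 note: plate controls were DMSO for no effect and reference compound for full effect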); conditions: V-ATPase proton transport, at 10 µM, stronger effect = higher value
# [13] = system: anti-desmoglein-3 scFv antibody binding to human DSG3; assay: blockers of pathogenic pemphigus antibody–desmoglein-3 binding – biochemical, validation compound set, bead-based, flow cytometry, pilot screen (AID 588368;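 active = binding below the plate cutoff, the plate median minus 3 SD, with a reading above zero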;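 note: signal is the median channel fluorescence of bead-bound GFP antibody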); conditions: Protein G beads, DSG3-Fc, scFv-GFP binding, at 10 µM, stronger effect = lower value
# [14] = Nile Red efflux blockade in pump-expressing yeast – validation compound set, multiplex, phenotypic, pilot screen (AID 588506);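 note: Nile Red retained in cells so higher fluorescence means more efflux inhibition; 0 = negative control wells and 1 = enniatin B 25 µM full block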; conditions: S. cerevisiae pump-expressing triplex, Nile Red efflux flow cytometry; at 10 µM; stronger effect = higher value; the pumps come from Candida albicans
# [15] = molecular target: ATP-binding cassette sub-family B member 6 (Homo sapiens) (UniProt Q9NP58); assay: blockers of ABCB6-driven porphyrin uptake – K562-ABCB6 cells, flow cytometry, validation set, pilot screen (AID 588550;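 active = inhibition above the screen-wide mean plus 3 SD, about 51%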;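 note: 0% = DMSO wells and 100% = benzethonium chloride 70 µM positive control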); conditions: K562-ABCB6 porphyrin accumulation, 1 h, at 10 µM, stronger effect = higher value
# [16] = AML differentiation inducers, ER-HoxA9 marrow cells – cell-based, GFP/MAC1 double positive, flow cytometry, validation set, primary screen (AID 588685;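 active = differentiation response of at least 50%, scaled between solvent and reference control, from cells with both markers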;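 note: compound exposure lasts four days before antibody staining and flow analysis; 0% = DMSO wells and 100% = 5 µM fulvestrant positive control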); conditions: stronger effect = higher value, normalized: vehicle 0, fulvestrant 100
# Sequence of Integrin beta-1 (Homo sapiens) + Integrin alpha-4 (Homo sapiens) (P05556 whole entry, looked up): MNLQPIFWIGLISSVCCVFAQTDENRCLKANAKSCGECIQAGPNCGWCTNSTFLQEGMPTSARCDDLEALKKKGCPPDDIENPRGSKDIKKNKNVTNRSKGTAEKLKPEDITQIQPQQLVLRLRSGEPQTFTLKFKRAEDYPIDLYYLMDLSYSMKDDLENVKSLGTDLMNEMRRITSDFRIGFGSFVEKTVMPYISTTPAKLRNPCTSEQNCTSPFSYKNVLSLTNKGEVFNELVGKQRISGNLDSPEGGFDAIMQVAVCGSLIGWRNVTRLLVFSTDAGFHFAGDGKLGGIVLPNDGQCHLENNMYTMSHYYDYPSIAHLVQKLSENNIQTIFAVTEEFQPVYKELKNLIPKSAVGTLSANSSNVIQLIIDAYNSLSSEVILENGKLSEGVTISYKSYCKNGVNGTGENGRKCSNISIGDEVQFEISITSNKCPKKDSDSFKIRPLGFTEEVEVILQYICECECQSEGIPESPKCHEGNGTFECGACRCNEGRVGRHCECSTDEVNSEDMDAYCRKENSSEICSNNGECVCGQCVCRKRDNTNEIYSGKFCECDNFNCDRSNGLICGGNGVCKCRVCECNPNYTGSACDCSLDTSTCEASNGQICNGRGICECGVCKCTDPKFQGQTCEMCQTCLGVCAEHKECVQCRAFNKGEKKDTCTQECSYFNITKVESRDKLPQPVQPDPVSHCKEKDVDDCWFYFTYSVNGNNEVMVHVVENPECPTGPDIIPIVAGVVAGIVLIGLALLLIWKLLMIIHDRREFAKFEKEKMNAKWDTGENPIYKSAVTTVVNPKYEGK
# Sequence of Integrin beta-1 (Homo sapiens) + Integrin alpha-4 (Homo sapiens) (P13612 whole entry, looked up): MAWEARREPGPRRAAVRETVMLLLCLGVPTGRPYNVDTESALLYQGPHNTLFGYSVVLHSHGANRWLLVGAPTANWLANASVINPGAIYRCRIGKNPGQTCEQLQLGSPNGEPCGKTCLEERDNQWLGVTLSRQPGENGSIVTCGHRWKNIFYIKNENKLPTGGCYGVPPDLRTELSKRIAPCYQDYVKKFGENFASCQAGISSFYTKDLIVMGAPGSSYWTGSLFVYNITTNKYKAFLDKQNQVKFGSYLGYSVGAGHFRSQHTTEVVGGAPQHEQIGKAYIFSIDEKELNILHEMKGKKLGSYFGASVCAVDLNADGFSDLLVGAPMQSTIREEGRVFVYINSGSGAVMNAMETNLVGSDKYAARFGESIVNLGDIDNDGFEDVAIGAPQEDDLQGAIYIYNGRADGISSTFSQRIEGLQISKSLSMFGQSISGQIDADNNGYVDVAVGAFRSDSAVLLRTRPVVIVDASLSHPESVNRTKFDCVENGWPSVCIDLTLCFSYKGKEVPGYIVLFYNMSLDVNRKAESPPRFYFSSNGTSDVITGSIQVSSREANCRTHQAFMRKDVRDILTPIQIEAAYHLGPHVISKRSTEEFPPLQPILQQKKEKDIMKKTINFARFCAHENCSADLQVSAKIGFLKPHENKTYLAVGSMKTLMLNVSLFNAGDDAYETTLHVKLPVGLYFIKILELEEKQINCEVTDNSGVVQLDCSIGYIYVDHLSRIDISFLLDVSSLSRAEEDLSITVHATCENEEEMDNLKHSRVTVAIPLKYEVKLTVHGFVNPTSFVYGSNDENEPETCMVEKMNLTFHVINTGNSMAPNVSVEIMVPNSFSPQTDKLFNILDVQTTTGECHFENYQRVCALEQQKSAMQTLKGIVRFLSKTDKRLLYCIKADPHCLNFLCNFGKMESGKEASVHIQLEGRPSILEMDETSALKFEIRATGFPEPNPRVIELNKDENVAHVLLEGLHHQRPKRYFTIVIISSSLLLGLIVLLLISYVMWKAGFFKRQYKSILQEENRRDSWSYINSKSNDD
# Sequence of ATP-binding cassette sub-family B member 6 (Homo sapiens) (Q9NP58 whole entry, looked up): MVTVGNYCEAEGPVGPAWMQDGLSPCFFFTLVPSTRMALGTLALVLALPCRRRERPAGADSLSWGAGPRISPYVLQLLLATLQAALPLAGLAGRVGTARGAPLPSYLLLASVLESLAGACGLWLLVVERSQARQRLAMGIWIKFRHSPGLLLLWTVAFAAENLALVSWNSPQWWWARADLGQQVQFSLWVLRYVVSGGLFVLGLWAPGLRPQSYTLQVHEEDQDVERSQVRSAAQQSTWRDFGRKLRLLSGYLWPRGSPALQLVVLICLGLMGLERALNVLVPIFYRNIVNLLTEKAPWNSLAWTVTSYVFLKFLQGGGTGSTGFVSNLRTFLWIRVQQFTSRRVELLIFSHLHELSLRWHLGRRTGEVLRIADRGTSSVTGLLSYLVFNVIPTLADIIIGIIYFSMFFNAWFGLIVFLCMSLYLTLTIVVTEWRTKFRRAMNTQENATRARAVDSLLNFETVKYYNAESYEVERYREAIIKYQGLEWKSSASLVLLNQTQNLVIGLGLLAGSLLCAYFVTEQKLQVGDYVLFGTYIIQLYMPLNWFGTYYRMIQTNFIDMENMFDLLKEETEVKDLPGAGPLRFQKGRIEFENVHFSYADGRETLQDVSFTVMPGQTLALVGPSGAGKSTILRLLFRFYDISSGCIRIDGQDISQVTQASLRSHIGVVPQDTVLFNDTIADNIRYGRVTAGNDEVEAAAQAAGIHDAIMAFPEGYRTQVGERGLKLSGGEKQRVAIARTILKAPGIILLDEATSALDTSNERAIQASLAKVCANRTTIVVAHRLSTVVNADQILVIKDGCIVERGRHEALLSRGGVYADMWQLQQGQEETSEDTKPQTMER
# Sequence of Beta-2 adrenergic receptor (Homo sapiens) (P07550 whole entry, looked up): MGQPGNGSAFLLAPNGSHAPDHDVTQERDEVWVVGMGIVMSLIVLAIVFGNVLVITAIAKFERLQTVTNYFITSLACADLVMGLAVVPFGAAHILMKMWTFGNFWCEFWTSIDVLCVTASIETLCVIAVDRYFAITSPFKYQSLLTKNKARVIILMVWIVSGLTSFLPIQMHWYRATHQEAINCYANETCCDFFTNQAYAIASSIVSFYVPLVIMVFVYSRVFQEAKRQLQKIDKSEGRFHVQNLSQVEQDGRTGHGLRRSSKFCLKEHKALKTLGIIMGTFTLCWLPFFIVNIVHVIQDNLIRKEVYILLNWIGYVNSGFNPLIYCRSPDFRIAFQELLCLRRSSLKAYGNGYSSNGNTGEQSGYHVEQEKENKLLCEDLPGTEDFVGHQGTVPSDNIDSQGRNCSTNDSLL
# Sequence of Beta-adrenergic receptor kinase 1 (Homo sapiens) (P25098 whole entry, looked up): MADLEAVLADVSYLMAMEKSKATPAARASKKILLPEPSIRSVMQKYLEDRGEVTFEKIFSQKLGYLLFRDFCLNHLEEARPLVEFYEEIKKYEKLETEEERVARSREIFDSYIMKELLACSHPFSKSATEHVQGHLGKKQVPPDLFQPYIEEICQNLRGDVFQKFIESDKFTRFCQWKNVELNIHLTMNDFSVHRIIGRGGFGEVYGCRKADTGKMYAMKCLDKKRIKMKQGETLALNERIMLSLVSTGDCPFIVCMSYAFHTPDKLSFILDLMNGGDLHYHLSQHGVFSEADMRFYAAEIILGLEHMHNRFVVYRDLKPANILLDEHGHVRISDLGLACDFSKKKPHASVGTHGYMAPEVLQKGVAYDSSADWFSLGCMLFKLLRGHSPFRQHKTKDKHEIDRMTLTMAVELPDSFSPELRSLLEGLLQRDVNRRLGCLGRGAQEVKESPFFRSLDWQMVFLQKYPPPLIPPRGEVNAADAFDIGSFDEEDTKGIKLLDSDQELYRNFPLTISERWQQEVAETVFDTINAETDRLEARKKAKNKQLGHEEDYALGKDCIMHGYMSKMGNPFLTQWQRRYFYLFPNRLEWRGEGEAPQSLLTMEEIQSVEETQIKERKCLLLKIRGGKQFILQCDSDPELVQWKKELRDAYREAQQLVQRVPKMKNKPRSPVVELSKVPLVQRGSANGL
# Sequence of AP-2 complex subunit beta (Homo sapiens) (P63010 whole entry, looked up, the tested form may be a part, one chain of several): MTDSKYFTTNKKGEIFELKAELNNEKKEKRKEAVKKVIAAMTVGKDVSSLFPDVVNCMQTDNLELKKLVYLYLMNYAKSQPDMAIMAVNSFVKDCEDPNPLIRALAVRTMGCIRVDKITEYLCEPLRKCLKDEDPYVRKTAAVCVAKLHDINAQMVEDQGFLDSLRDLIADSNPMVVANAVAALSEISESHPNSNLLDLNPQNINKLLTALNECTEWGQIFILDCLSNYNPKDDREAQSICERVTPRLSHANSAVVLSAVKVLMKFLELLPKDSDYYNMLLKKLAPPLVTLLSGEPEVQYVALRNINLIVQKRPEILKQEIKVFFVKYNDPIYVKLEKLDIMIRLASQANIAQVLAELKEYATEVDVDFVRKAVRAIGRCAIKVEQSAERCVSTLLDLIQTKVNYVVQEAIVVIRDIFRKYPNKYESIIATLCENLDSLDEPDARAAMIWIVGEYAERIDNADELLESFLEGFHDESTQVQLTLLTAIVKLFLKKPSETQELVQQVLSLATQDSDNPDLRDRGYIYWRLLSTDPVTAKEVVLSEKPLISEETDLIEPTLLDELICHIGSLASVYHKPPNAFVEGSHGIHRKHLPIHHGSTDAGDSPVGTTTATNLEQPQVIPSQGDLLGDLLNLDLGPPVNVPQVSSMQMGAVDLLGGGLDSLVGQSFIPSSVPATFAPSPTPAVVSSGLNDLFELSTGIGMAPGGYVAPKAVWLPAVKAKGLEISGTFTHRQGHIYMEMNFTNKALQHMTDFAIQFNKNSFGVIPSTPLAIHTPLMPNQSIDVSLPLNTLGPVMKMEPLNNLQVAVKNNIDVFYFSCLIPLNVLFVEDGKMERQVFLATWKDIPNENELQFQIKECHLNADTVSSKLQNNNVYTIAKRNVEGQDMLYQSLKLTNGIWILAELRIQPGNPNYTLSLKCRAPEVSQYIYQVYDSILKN
SMILES,percent of DMSO control GFP [1],GFP response vs DMSO [2],percent response of DMSO control [3],GFP response vs DMSO [4],"GFP response, % of DMSO [5]",double positive events [6] [%],vesicle binding response [6],inhibition [7],superoxide response (% of plate) [8],aptamer binding inhibition [9],response [10],inhibition [11],response [12],binding (% of control) [13],efflux inhibition (fraction of control) [14],inhibition [15],differentiation response [16]
O=C(CSCc1ccccc1)NCCCN1CCOCC1,97.9% (inactive),106% (inactive),104% (inactive),98% (inactive),107% (inactive),62.4,197% (inactive),12.3% (inactive),114% (inactive),3% (inactive),-1.38% (inactive),-9.56% (inactive),3.45% (inactive),102% (inactive),0.17 (inactive),15% (inactive),-14.8% (inactive)
COc1ccc(/C=C/C(=O)NC(=S)NN2CCCCC2c2cccnc2)cc1 (stereo not given),106% (inactive),99.7% (inactive),102% (inactive),107% (inactive),109% (inactive),66.3,199% (inactive),-2.43% (inactive),95.5% (inactive),-3% (inactive),-5.93% (inactive),12.7% (inactive),0.36% (inactive),104% (inactive),0.33 (inactive),2% (inactive),-4.57% (inactive)
COc1cccc(-n2cc(CNCc3c(C(=O)N(C)C)nc4ccc(Cl)cn34)cn2)c1,103% (inactive),106% (inactive),111% (inactive),90.1% (inactive),99.9% (inactive),61.4,171% (inactive),-4.6% (inactive),106% (inactive),5% (inactive),-6.24% (inactive),-5.56% (inactive),-0.56% (inactive),98% (inactive),-0.26 (inactive),19% (inactive),10% (inactive)
Oc1[nH]c2ccccc2c1C1=NCCCC1,102% (inactive),105% (inactive),96% (inactive),99.4% (inactive),106% (inactive),63.2,161% (inactive),-3.18% (inactive),84.9% (inactive),8% (inactive),17.8% (inactive),-15.4% (inactive),1.51% (inactive),102% (inactive),-0.12 (inactive),11% (inactive),0% (inactive)
NCCCC(N)(C(=O)O)C(F)F (stereo not given),93.5% (inactive),99.7% (inactive),98.6% (inactive),107% (inactive),112% (inactive),62.2,174% (inactive),5.61% (inactive),105% (inactive),3% (inactive),5.08% (inactive),13.1% (inactive),-10.9% (inactive),97.7% (inactive),-0.135 (inactive),-5% (inactive),-4.57% (inactive)
COc1ccc(C(=O)Nc2ccccc2C(=O)NC(Cc2c[nH]c3ccccc23)C(=O)O)cc1 (stereo not given),101% (inactive),107% (inactive),95.4% (inactive),92.7% (inactive),95.4% (inactive),64.5,174% (inactive),-28.5% (inactive),107% (inactive),3% (inactive),10.6% (inactive),51.3% (inactive),-3% (inactive),99.8% (inactive),0.33 (inactive),-16% (inactive),22.7% (inactive)
O=C(O)COc1ccc2occ(C(=O)c3ccccc3)c2c1,99.8% (inactive),106% (inactive),101% (inactive),96% (inactive),92.9% (inactive),63.9,180% (inactive),15.1% (inactive),107% (inactive),4% (inactive),-5% (inactive),0.98% (inactive),0.64% (inactive),94.2% (inactive),-0.17 (inactive),3% (inactive),7.09% (inactive)
CCOC(=O)C(NC(C)=O)C(O)c1ccc([N+](=O)[O-])cc1 (stereo not given),99.5% (inactive),105% (inactive),85.3% (inactive),124% (inactive),99.2% (inactive),57.3,211% (inactive),-3.16% (inactive),103% (inactive),0% (inactive),4.84% (inactive),-1.65% (inactive),-1.89% (inactive),99.7% (inactive),-0.21 (inactive),6% (inactive),32.8% (inactive)
Cc1ccc(CN2CCN(Cc3cn[nH]c3C3CCCCC3)CC2CCO)cc1 (stereo not given),102% (inactive),103% (inactive),97.7% (inactive),106% (inactive),122% (inactive),58.2,264% (inactive),21% (inactive),87.9% (inactive),0% (inactive),-22.7% (inactive),7.73% (inactive),-2.29% (inactive),103% (inactive),0.08 (inactive),8% (inactive),-5.97% (inactive)
COc1cc(C(=O)Nc2ccc(N(C)C)cc2)c([N+](=O)[O-])cc1OC,100% (inactive),104% (inactive),101% (inactive),104% (inactive),98.6% (inactive),63.5,224% (inactive),-3.57% (inactive),101% (inactive),4% (inactive),-1.8% (inactive),2.96% (inactive),0.28% (inactive),93.2% (inactive),-0.2 (inactive),7% (inactive),4.15% (inactive)
